The source of these data is PubChem BioAssay (NCI).

About 83,000 compounds went through this panel and 20% of them were active in at least one assay; those are over-represented in the sample as a whole.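 Step 1: grow cells in 96-well plates. Step 2: add test compound at a single concentration. Step 3: incubate 48 h. Step 4: record percent growth.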 Calls of active or inactive are those of the source. How the source made its calls: active means growth percent below 10; inactive means the rest.

This assay concerns MDA-MB-468 breast. Nature of the assay: NCI-60 one-dose screen, 48 h (100 = growth as untreated, 0 = no growth, -100 = all killed). The note with it: 10 µM unless noted.
Regarding `O=C(Nc1nc(-c2ccccc2)cs1)c1cc(-c2ccc(Br)cc2)nc2ccccc12`, the growth was 35.2% (inactive).

Turning to `CC1(C)S[C@@H]2[C@H](NC(=O)[C@H](C(=O)O)c3cccs3)C(=O)N2[C@H]1C(=O)O`, the growth was 102% (inactive). Next, `CCOC(=O)c1ccccc1NC1=C(Cl)C(=O)c2nc(C)ccc2C1=O`: 97.3% (inactive).

On to `Cc1ccc(C(O)C2=CC(=O)c3ccccc3C2=O)cc1` (stereo not given), for which the growth is 96.5% (inactive). Next, `C/C(=C(/C)C1CC1CCN(C(=O)c1ccccn1)S(=O)(=O)c1ccc(C)cc1)C1CCCCC1` (stereo not given): 75.7% (inactive). Next, `COc1ccc([C@@H]2[C@@H](O)C(=O)N2c2cc(OC)c(OC)c(OC)c2)cc1`: 2.98% (active); `CCCC1(CN2c3ccccc3Sc3ccc(Cl)cc32)CCN(CC)C1` (stereo not given): -64.2% (active); `O=C(O)C1(Cc2cccc(Nc3nccs3)n2)CCC(Oc2cccc(Cl)c2F)CC1` (stereo not given): 33.4% (inactive).

With `Cc1cccc2c(=O)c3c(sc12)c(NCc1ccccc1)nc1ccccc13`, the growth was -12.7% (active).

On to `NC(=O)NS(=O)(=O)c1ccc(N2N=C(C(F)(F)F)CC2c2cc(C(F)(F)F)cc(C(F)(F)F)c2)cc1` (stereo not given), for which the growth was 70.1% (inactive). Consider `COc1ccccc1S(=O)(=O)Nc1ccc2c3c(cc(-c4cnn(C5CC5)c4)nc13)C(=O)N2C`, for which the growth is 50.9% (inactive).

`O=C(CCN1CCOCC1)Nc1ccc(Cn2nnc3c2C(=O)c2nnn(Cc4ccc(NC(=O)CCN5CCOCC5)cc4)c2C3=O)cc1`: the growth is -72.2% (active). For `CC(C)n1nc(C#Cc2cccc(NC(=O)c3cccc(C(F)(F)F)c3)c2)c2c(N)ncnc21`, the growth was 8.73% (active). As for `CCOC(=O)C(CC(c1ccccc1)N1CCCCC1)[N+](=O)[O-]` (stereo not given), the growth was 49.7% (inactive). In the case of `O=Nc1ccc(Nc2ccccc2)cc1` it was -8.9% (active); in that of `Cl.Fc1c[c-]c(-c2ccccn2)c(F)c1.[Pt].c1ccc([PH+](CC[PH+](c2ccccc2)c2ccccc2)c2ccccc2)cc1`, -79.2% (active). As to `CCN(CC)S(=O)(=O)c1ccc(-c2nc(C(Cl)Cl)nc3cc(C)nn23)cc1`, the growth was -33.6% (active). In the case of `Cc1ccc(C=C2C(Cl)=C(Cl)C(Cl)=C2Cl)cc1` it was -59.4% (active); in that of `COc1cc2c(c(OC)c1OC)C(=O)CC(c1cccc(C(=O)Nc3cccc(Br)c3)c1)O2` (stereo not given), 71% (inactive).

On to `CCC12CCC3c4ccc(O)cc4CCC3C1CC(O)C2O` (stereo not given), for which the growth was 58.4% (inactive). Next, `COc1ccc2nc(NCCCNCCO)c3sc4ccc(F)cc4c(=O)c3c2c1`: -31.6% (active); `C=CCSc1ccc2c(c1)C(N1CCNCC1)=Nc1ccccc1O2`: 27.8% [8.25 µM] (inactive); `COC(=O)C1CCc2sc3ncnc(Nc4cn[nH]c4C(=O)Nc4ccc(CN5CCN(C)CC5)cc4)c3c21` (stereo not given): 37.3% (inactive). `Nc1nc(=S)ss1`: the growth was 101% (inactive). Next, `CC(=O)c1cc2c(N)c(C(=O)Nc3cccc(F)c3C)sc2nc1C`: 54.2% (inactive); `CC1CCc2c(sc3nc(SCC(=O)N/N=C/c4cccc(O)c4O)n(-c4ccccc4)c(=O)c23)C1` (stereo not given): 77.7% (inactive); `O=C(Oc1ccccc1[N+](=O)[O-])C1CCCN1C(=O)OCc1ccccc1` (stereo not given): 97.3% (inactive).

Consider `O=C(Nc1cccc(-c2nc3ccccc3[nH]2)c1)c1cccc(NC(=O)c2ccco2)c1`, for which the growth is 70.8% (inactive). In the case of `COC(=O)Nc1nc2ccc(S(=O)c3ccccc3)cc2[nH]1` (stereo not given) it was 33.8% (inactive); in that of `CCOc1ccccc1/C=N/Nc1nc2ccccc2o1`, 28.1% (inactive). In the case of `COC(=O)Nc1ccc(-c2nc(-c3cccc(O)c3)c(-c3ccnc(Br)c3)[nH]2)cc1` it was 25.6% (inactive).

On to `CCc1ccc(CNc2ccc(N3CCOCC3)c(C(=O)O)c2)cc1`, for which the growth is 101% (inactive).

Turning to `COc1cc(-c2nc(SCCC(C)C)nc(Nc3ccccc3)c2C#N)cc(OC)c1OC`, the growth was 112% (inactive).

As to `COc1cc(/C=C/C(=O)Nc2cccnc2Nc2ccc(F)cc2)cc(OC)c1OC`, the growth is 97.4% (inactive). In the case of `C/C(=N\NC(=O)c1ccccc1N)c1ccccc1O` it was 15.5% (inactive). Next, `CN(C)c1ccc2[nH]c3c(C(N)=O)cc(=O)c(=O)c=3oc2c1`: 59.2% (inactive); `Nc1ncnc2c1ncn2C1OC(COP(=O)(O)O)C(O)C1O` (stereo not given): 102% (inactive). Next, `O=C1c2cc3c(cc2-c2c1c1ccc(F)cc1c(=O)n2CCCN1CCOCC1)OCO3`: 18.5% (inactive). With `CCSc1nc2c([nH]1)c(=O)n(C)c(=S)n2C`, the growth was 109% (inactive). For the compound `O=C1/C(=C/c2ccc(F)cc2)Sc2c(Br)cccc21`, the growth is 84.1% (inactive).
